# The full list was thinned out, with hits kept by preference.
# Pf Dd2 inh: qHTS Primary assay for Inhibitors of Plasmodium falciparum Dd2 growth in vitro. 120,000 compounds, 4.3% hits. AID 1347417, 2020. P. falciparum Dd2 growth, SYBR Green, 72 h. Potency, µM (highest dose often 28.9 µM), without a hit: top-dose activity, negative = inhibition, actives largely listed as inhibitors; active = well fitted inhibition curve with a large enough effect;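 also: plate controls were DMSO vehicle for no effect and reference drug for full effect; nearly all actives have a fitted effect of over 65% in size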
#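 Readout: SYBR Green fluorescence, 485 nm excitation, 535 nm emission, after ~16 h lysis at 37C. Before that, Dd2-infected red cells (2.5% hematocrit) grew 72 h with compound, 29 uM top final concentration.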
# Numbers without * were called inactive; i = inactive; [ ] = remark or other dose. Potency is read from the fitted curve at half-maximal effect.
SMILES,Pf Dd2 inh
Cc1cc2nc3n(c(=O)c2n1CC(=O)Nc1ccc(F)c(F)c1)CCC3,i
O=C(NCc1nc2c(s1)CCCC2)C1NCCc2[nH]cnc21 (centres undefined),-3.4%
CN(C)C[C@@H]1CN(c2ncccn2)C[C@H]1NC(=O)CCn1cccn1,18.8%
Cc1cc(N2CCCCC2)nc2ccc(NC(=O)/C=C/c3ccccc3OC(C)C)cc12,2.82µM*
Cc1cnc(C(=O)N2CCC(c3nnc(CN4CCCC4)n3C3CC3)CC2)cn1,-1.9%
O=C(NCc1cccnc1)[C@@H]1C[C@@H](O)CN1C1CCN(C(=O)CCc2ccccc2)CC1,-0.5%
COc1ccc(Nc2cc(C(=O)NCCCN(C)Cc3ccccc3)c3ccccc3n2)c(OC)c1,17.0%
Cc1ccc(Cl)cc1N1CCN(C(=O)C2CCN(S(=O)(=O)c3ccc4c(c3)oc(=O)n4C)CC2)CC1,i
Cc1ccc(C)c(N2CCN(Cc3csc(C)c3C)CC2)c1,i
O=C(C1NCCc2[nH]cnc21)N1CCC(c2nc(-c3ccccc3)no2)CC1 (centres undefined),-15.7%
Cc1ccc(CSc2nc3cccnc3n2Cc2ccc(C(=O)NCCc3ccccc3)cc2)cc1,-13.4%
COc1cccc(-c2cn3c(n2)sc2cc(C(=O)NCCc4ccccc4)ccc23)c1,i
Cc1ccccc1CN1C[C@@H]2C(=O)N(CCc3ccccc3)C(=O)[C@@H]2C1,-12.1%
O=C(/C=C/c1cn(CC(O)CN2CCCCCC2)c2ccccc12)c1ccccc1 (centres undefined),10µM*
COCCN1C(=O)c2ccccc2C(C(=O)Nc2nc(C(=O)OC)c(C(C)C)s2)C12CCCC2 (centres undefined),11.2µM*
Cc1noc(C)c1Cc1c(C(=O)N2C[C@@H](Oc3cccnc3)C[C@H]2C(N)=O)noc1C,-2.1%
O=C(Nc1cccc(C(F)(F)F)c1)N[C@H]1CO[C@H]2[C@@H]1OC[C@H]2O,i
CCc1ccccc1N(C)C(=O)c1cc2c(Cl)nc3ccc(C)cc3c2s1,94.7%[5.79 µM]
Cn1c2c(c3cc(F)ccc31)CN(C(=O)Nc1ccc(F)c(Cl)c1)CC2,-26.7%
COc1ccc(CNC(=O)N2CCOCC2CC(=O)N2CCCC2)cc1 (centres undefined),-11.1%
COc1ccc(CN2CCC3(CC2)CC(C)=NO3)cc1,-18.2%[44.1 µM]
COc1cccc2sc(=NC(=O)c3ccc(S(=O)(=O)N4CCCCC4)cc3)n(C)c12,0.8%
CCOc1ccc(CCNC(=O)c2ccc(C)c(-n3c(C)nc4cccnc43)c2)cc1OCC,-2.2%
Cc1ccn(CC(=O)N2CC(F)(F)C[C@H]2c2nc(C3CC3)no2)n1,22.6%
Cc1ccc(NC(=O)c2cc3c(s2)CN(C2CC2)C3)cc1,10µM*
SMILES,Pf Dd2 inh
COc1ccc(CNC(=O)c2cc3c(-c4ccc(Cl)cc4)nn(C)c3s2)cc1,-16.4%
Cc1ncoc1C(=O)N1CCCC1C(=O)Nc1cccc(-c2ccc(F)cc2)c1 (centres undefined),-11.8%
CCN1CCC(O)(c2csc(CN(CC)CC)n2)CC1,4.2%[44.1 µM]
CCC(=O)N1CCN(C2CCN(CCc3ccccc3)C2=O)CC1 (centres undefined),i
CN(c1ccccc1)S(=O)(=O)c1ccc(NC(=O)c2nc(S(C)(=O)=O)ncc2Cl)cc1,15.1%[5.79 µM]
Cc1ccn2c(Nc3ccc4c(c3)OCCO4)c(-c3ccccc3O)nc2c1,11.2µM*
Cc1nc2c(s1)CCCC2NC(=O)c1cc(-c2ccc(F)cc2)n[nH]1 (centres undefined),-3.8%
O=C(NCc1ccc2nonc2c1)[C@@]12CNC[C@@H]1CN(C1CCCC1)C2,7.94µM*
Cn1nnnc1C1CCCN(C(=O)CCc2ccccc2)C1 (centres undefined),0.2%
CN1CCCCCC(O)c2cc(C(=O)Nc3cccc(OC(F)(F)F)c3)ccc21 (centres undefined),14.1µM*
COc1cccc(CN2CC(Oc3ccccc3C(=O)NCc3ccccc3)C2)c1,3.55µM*
O=C(c1cccc(Cl)c1)N1CCN(C2CCN(CCc3ccccc3)C2=O)CC1 (centres undefined),i
O=C(c1ccc(F)cc1)N1CCCC(CN2CCOCC2)CC1 (centres undefined),-19.1%
O=C(c1ccc(Cl)cc1)N1CCC(N2CCCCC2=O)CC1,2.4%
O=C(CC1=CCCCC1)NC1CCc2n[nH]c(=O)n2CC1 (centres undefined),i
Cc1cc(C(=O)N2CC(F)(F)C[C@H]2c2nc(C)no2)on1,16.2%
COC[C@H]1CCCN1Cc1cn(-c2ccccc2)nc1-c1ccc(OC)cc1F,10µM*
Cc1ccc(CN2CCCC(c3nc(C(C)C)no3)CCNC(=O)CC2)o1 (centres undefined),-0.9%
COC(=O)CNC(=O)c1cc(-c2ccc(Cl)nc2)nc2c1cnn2C,4.9%
O=C(c1ccc(F)cc1)N1CCCC(n2cc(-c3nc(-c4ccccc4)no3)nn2)C1 (centres undefined),-10.9%
CCOC(=O)C1(C/C=C/c2ccccc2)CCCNC1 (centres undefined),3.98µM*
CCc1nnc([C@@H]2CC(F)(F)CN2C(=O)c2cnco2)o1,25.6%
O=C(Cn1nc2n(c1=O)CCCCC2)Nc1ccc(Br)cc1,14.0%
O=C(Nc1ccc(F)cc1)C1CCCN(c2ncnc3c2nc2n3CCCCC2)C1 (centres undefined),-20.1%
CN(C)CC1(COc2ccc(S(C)(=O)=O)cc2)C[C@@H](O)[C@@H](O)C1 (some centres undefined),-4.7%[44.1 µM]
SMILES,Pf Dd2 inh
Fc1ccc(CN2CC[C@H](c3nnc(-c4ccc(Cl)cc4)o3)C2)cc1,i
CN1C(=O)C2(CCN(C(=O)c3ccnn3C)CC2)c2ccccc21,46.2%
Cc1nnc(NC(=O)CSc2nnc3c(n2)[nH]c2ccccc23)s1,-8.8%
CC[C@H]1CN(S(=O)(=O)c2ccccc2)CC[C@H]1CC(=O)NCc1cccnc1,-18.0%[44.1 µM]
CN(CCc1nc2ccc(Cl)cc2[nH]1)c1cc(C2CC(O)C2)nc(N)n1 (centres undefined),i
CC(=O)N[C@H]1CC[C@]2(C)CCC([C@H](C)C(=O)NCc3ccc(F)cc3)[C@H](O)[C@H]2[C@@H]1C (some centres undefined),i
COCCOC1CN(C2CCN(Cc3ccc(C)o3)CC2)C12CCCCC2 (centres undefined),5.01µM*
CCC(C(=O)Nc1ccc(C(C)=O)cc1)n1cnc2nc3c(cc2c1=O)CCCC3 (centres undefined),10µM*
CCOC(=O)C1CCN(C(=O)C2CCN(C3=NS(=O)(=O)C(c4ccc(C)cc4)=C3CC)CC2)CC1,11.2µM*
CC(C)NC(=O)c1cc2c(Cl)nc3ccccc3c2s1,3.3%
CCCC(=O)Nc1c(C(=O)N2CCN(c3ccccc3)CC2)oc2ccccc12,120.0%[5.79 µM]
COc1cc(F)cc(-c2ccc(COc3ccc4c(cnn4CCC(=O)O)c3)cc2)c1,-18.1%[44.1 µM]
O=C(Nc1ccc(Cl)cc1)c1cc(S(=O)(=O)N2CCc3ccccc32)ccc1F,0.7%
CC(C)(C)c1ccnc(N[C@H]2CO[C@H]3[C@@H]2OC[C@@H]3NC(=O)c2ccco2)n1,i
COc1ccc(CN2CCC3(C2)C(=O)N(Cc2ccccc2)c2ccccc23)cc1 (centres undefined),i
O=C(C1CCOCC1)N1CCC(Oc2ccccc2-c2nc(-c3ccccc3)no2)C1 (centres undefined),i
Cn1nc2n(c1=O)CCN(C(=O)CCCc1c[nH]c3ccccc13)CC2,1.3%
CC(C)=CC(=O)NCCC[C@H](NC(=O)[C@@H]1[C@@H](NC(=O)Nc2ccc(F)cc2F)CCN1C(=O)C=C(C)C)C(N)=O,6.6%
Cc1cccc(N2CCN(C(=O)c3cnn(-c4cccc(Cl)c4C)c3C3CCNCC3)CC2)c1C,11.2µM*
Cc1nonc1OCCNC(=O)c1ccc2nc(Cc3ccccc3F)oc2c1,-11.2%

# Source: PubChem BioAssay (National Center for Advancing Translational Sciences (NCATS))
